These results are taken from PubChem BioAssay (NCATS).

Results filed as inconclusive are left out. Values without a mark were called inactive. Active and inactive are the calls of the source. The call rests on the fitted dose curve.
On the % scale 0 is the no-effect control and ±100 the full control effect.

In the test the target is Nucleoprotein (Lymphocytic choriomeningitis virus (strain Armstrong)) (UniProt P09992). The test is described as follows: qHTS for Inhibitors of the Functional Ribonucleoprotein Complex (vRNP) of Lymphocytic Choriomeningitis Arenaviruses (LCMV): LCMV Primary Screen - GLuc reporter signal (AID 1347086). Further: nearly all actives have a fitted effect of over 70% in size. Particulars: LCMV minigenome vRNP cell assay, Gaussia luciferase reporter; series mostly up to 57.5 µM; activity change, negative = inhibition: at the top concentration.
Sequence of Nucleoprotein (Lymphocytic choriomeningitis virus (strain Armstrong)) (P09992 whole entry, looked up): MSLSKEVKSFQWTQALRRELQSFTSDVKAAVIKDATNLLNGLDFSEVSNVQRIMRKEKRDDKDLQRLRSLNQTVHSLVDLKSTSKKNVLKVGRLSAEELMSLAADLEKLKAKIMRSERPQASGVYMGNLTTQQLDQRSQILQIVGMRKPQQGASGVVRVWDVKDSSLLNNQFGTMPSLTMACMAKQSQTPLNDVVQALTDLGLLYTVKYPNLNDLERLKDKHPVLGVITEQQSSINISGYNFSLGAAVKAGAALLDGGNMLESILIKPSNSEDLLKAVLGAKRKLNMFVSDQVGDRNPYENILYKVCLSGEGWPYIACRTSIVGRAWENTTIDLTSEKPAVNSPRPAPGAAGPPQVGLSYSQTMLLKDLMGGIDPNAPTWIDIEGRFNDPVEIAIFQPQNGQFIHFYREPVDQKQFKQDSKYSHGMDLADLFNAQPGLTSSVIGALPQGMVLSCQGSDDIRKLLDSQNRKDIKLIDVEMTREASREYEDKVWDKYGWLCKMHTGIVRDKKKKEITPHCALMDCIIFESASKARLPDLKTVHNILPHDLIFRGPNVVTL
In the case of `Cc1ccc(C(C)OC(=O)C2(C)CCC(C(=O)O)C2(C)C)cc1` (stereo not given), the “activity change, negative = inhibition” value was -1.98%.

Turning to `OCc1ccccc1O`, the “activity change, negative = inhibition” value was -12.5%. The same measure, in the same setting: under `C#C[C@]1(O)CC[C@H]2[C@@H]3[C@H](C)CC4=C(CCC(=O)C4)[C@H]3CC[C@@]21C` stands -9.98%; under `Cc1ncc(CSSCc2cnc(C)c(O)c2CO)c(CO)c1O`, 1.17%; under `OC[C@H]1O[C@@H](OCCc2ccc(O)cc2)[C@H](O)[C@@H](O)[C@H]1O`, 2.24%.

`Oc1ccc(Cl)cc1Sc1cc(Cl)ccc1O`: the “activity change, negative = inhibition” value was -33.2%. For `c1cnc(N2CCN(Cc3ccc4c(c3)OCO4)CC2)nc1`, the “activity change, negative = inhibition” value was 9.48%. Same read-out and setting: in the case of `O=C1NC(=O)[C@@]2(CCOc3ccc(F)cc32)N1` it was 8.17%. The same measure, in the same setting: under `O=S1(=O)c2cccc3cccc(c23)N1CCCN1CCN(c2ccc(F)cc2)CC1` stands 1.45%. As for `Cn1cnc2c1c(=O)[nH]c(=O)n2C`, the Potency result is “inactive”. Turning to `O=C(CCCN1CCC(O)(c2cccc(C(F)(F)F)c2)CC1)c1ccc(F)cc1`, the Potency entry is “inactive”. On to `COC(=O)C1=C(C)NC(C)=C(C(=O)OC)C1c1ccccc1[N+](=O)[O-]`, for which the “activity change, negative = inhibition” value is 1.16%. Same read-out and setting: under `OC(CCCN1CCCCC1)(c1ccccc1)c1ccccc1` stands -14.8%; under `Cc1c(F)cc2c(=O)c(C(=O)O)cn3c2c1CCC3C` (stereo not given), 7.93%; under `CCCC(=O)OC[C@@H](OC(=O)CCC)[C@@H](OC(=O)CCC)[C@H](Cn1c2nc(=O)[nH]c(=O)c-2nc2cc(C)c(C)cc21)OC(=O)CCC`, 2.68%. On the same count and under the same terms, under `Cc1cc(CC(=O)O)n(C)c1C(=O)c1ccc(Cl)cc1` stands 3.69%; under `Cc1ccc2nc(N)[nH]c(=O)c2c1Sc1ccncc1`, -34.6%. Turning to `CCCCC/C=C\C/C=C\CCCCCCCC(=O)NC(C)c1ccccc1` (stereo not given), the “activity change, negative = inhibition” value is -25.2%. Regarding `CC1=C(CC(=O)O)c2cc(F)ccc2/C1=C\c1ccc(S(C)(=O)=O)cc1`, the Potency result is “inactive”.

Turning to `CC(C)C(=O)OCc1cccc(OC(=O)[C@@H]2N3C(=O)[C@@H](NC(=O)Cc4ccccc4)[C@H]3SC2(C)C)c1`, the “activity change, negative = inhibition” value was 10.1%.
